Compounds with a hit are over-represented: about 4% of the library has one in this group of screens.
PAX8 reporter: inhibitors of PAX8 transcriptional activity in RMG-I cells | RMG-I TPO-luciferase reporter, SteadyGlo, 24 h | inhibition, % at 12.6 µM | AID 652154 | hit rate 1.2% among 360,000;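 active means mean replicate inhibition at least 60% with every replicate also reaching 60%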;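 further: luciferase light reporting Pax8 driven TPO promoter activity; plate controls were median of neutral control wells for no effect and mitoxantrone controls for full effect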
CSC inhib: cancer stem cell inhibition | cancer stem cell-like cells viability, luminescence | inhibition, % at 7.5 µM | hit rate 1.1% among 300,000 | AID 2717; in the data active means inhibition above about 75%; tested in HMLE shEcad cells
Gli-Sufu block: blocks Gli-Sufu signaling in a luciferase reporter; AID 588413; inhibition, % at 5 µM; Sufu-KO-LIGHT fibroblasts, Gli luciferase reporter luminescence; hit rate 0.74% among 340,000;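 active means inhibition above about 55%, limit read from the data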;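 further: 0% = DMSO-treated cells and 100% = wells with medium but no cells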
Mdm2 MdmX PPI: human Mdm2/MdmX binding inhibition | SaOS-2 split-luciferase Mdm2/MdmX complementation, luminescence | hit rate 3% among 330,000 | AID 485346 | O15151+Q00987 | inhibition, % at 8 µM;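 active means inhibition of at least 50% at 8 µM in the primary screen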
Target sequence (O15151 whole entry, looked up): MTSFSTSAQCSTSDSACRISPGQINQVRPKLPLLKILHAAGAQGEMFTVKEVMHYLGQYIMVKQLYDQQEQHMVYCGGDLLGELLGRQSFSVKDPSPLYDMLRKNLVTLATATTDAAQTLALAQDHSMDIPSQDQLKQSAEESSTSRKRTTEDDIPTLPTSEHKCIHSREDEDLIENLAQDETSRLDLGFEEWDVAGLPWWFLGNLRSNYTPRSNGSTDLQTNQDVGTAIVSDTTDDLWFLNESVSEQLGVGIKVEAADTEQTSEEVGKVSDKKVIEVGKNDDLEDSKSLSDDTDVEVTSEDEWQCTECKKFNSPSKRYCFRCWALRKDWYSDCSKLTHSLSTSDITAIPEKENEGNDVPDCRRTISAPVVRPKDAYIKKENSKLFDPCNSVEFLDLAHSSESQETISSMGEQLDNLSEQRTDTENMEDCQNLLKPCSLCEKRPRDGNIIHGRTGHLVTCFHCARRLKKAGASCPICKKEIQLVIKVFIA
Target sequence (Q00987 whole entry, looked up): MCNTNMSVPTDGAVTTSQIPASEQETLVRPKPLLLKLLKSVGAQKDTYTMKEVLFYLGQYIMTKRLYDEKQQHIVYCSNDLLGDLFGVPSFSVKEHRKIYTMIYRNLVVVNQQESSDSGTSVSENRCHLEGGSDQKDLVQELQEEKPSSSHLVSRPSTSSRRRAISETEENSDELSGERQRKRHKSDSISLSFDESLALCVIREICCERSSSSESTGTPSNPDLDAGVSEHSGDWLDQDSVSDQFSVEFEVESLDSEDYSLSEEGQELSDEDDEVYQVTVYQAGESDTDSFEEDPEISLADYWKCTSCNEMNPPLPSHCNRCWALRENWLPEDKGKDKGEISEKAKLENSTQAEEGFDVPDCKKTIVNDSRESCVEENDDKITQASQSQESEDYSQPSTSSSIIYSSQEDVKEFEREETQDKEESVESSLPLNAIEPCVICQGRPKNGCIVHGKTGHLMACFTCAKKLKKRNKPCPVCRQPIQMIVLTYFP
Beta apoptosis: beta cell apoptosis inhibition; INS-1E cytokine-induced death, ATP luminescence, 48 h; percent of positive-control rescue, neutral wells zero; protection from apoptosis, % (no concentration beside the values); hit rate 0.8% among 300,000;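 active means Every replicate reaches about 75%, or at least half do and their mean reaches it too, limit read from the data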;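 further: 0% = cytokine-treated negative control wells and 100% = positive control rescue; higher means more ATP so stronger rescue from cytokine killing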
Shn3 inh set2: inhibitors of Schnurri-3 3'UTR reporter in osteoblasts; inhibition, % at 12.5 µM; Clone20 osteoblast Shn3 3'UTR firefly luciferase, 24 h; hit rate 0.52% among 360,000;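 active means mean inhibition of at least 75% with every replicate also reaching 75%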;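 further: 0% = median of neutral control wells and 100% = pilot-screen positive control compound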
Mdm2 MdmX conf: human Mdm2/MdmX binding inhibition, confirmed | shares compounds with Mdm2 MdmX PPI | luminescent assay | inhibition, % at 8 µM | hit rate 55% among 10,000 | AID 489028; in the data active means inhibition above about 40%
FLuc counter: counter-screen for Mdm2/MdmX inhibitors: full-length luciferase; shares compounds with Mdm2 MdmX PPI; SaOS-2 full-length luciferase counterscreen, luminescence; inhibition, % at 8 µM; hit rate 77% among 6,200;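 active means mean inhibition at 8 µM reaching about 37%, which flags the compound as non-specific, limit read from the data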;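 further: p53-null SaOS-2 cells with luciferase driven by a doxycycline-inducible promoter; compound on cells about two nights before reading with doxycycline added after day one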
* marks the source's active call; other numbers are inactive results.

For CCCC1/C(=N/O)CC(c2ccccc2)NC1c1ccccc1 (stereo unspecified) the results were PAX8 reporter 14, CSC inhib 2, Gli-Sufu block -2, Mdm2 MdmX PPI 59*, Shn3 inh set2 32, Mdm2 MdmX conf 62* and FLuc counter 64*.
O=C(c1ccc(F)cc1)N(CC1CCC1)C[C@@H]1N[C@H](CO)[C@@H]1c1ccccc1 was read as PAX8 reporter 10.
Screening CC(=O)c1ccc(Nc2nc(=O)c3cccnc3s2)cc1 returned CSC inhib -2, Gli-Sufu block 10, Mdm2 MdmX PPI 5, Beta apoptosis -7 and Shn3 inh set2 -37.
For CCCCN1/C(=C/c2ccc3ccccc3[n+]2CC)Sc2ccccc21 the results were Gli-Sufu block 88*, Mdm2 MdmX PPI 77*, Shn3 inh set2 90*, Mdm2 MdmX conf 76* and FLuc counter 32.
Screening C=CC(C)(C)c1c(O)c(CC=C(C)C)c(O)c2c(=O)c3ccc(O)c(O)c3oc12 returned CSC inhib -7, Gli-Sufu block 38, Mdm2 MdmX PPI 92*, Beta apoptosis 107*, Shn3 inh set2 89*, Mdm2 MdmX conf 86* and FLuc counter 55*.
`Cc1ccc(S(=O)(=O)/C(C#N)=C/c2c(Oc3ccc(Cl)cc3)nc3c(C)cccn3c2=O)cc1` gave CSC inhib 5, Mdm2 MdmX PPI 59*, Beta apoptosis 1 and Mdm2 MdmX conf 8.
Screening O=C(Nc1ccccc1)c1nc[nH]c1C(=O)NCCCCCCNC(=O)c1[nH]cnc1C(=O)Nc1ccccc1 returned PAX8 reporter -5, Gli-Sufu block 4, Mdm2 MdmX PPI 87*, Beta apoptosis 21, Shn3 inh set2 5 and Mdm2 MdmX conf 33.
`Cn1c2ccccc2c(=O)c2c(=O)n(C3CCCCC3)c(-c3cccs3)nc21` gave CSC inhib 50, Gli-Sufu block 19, Mdm2 MdmX PPI 59*, Beta apoptosis 42, Shn3 inh set2 5, Mdm2 MdmX conf 69* and FLuc counter 63*.
`CN(C)CC(CCC(CN(C)C)C(O)(c1ccccc1)c1ccccc1)C(O)(c1ccccc1)c1ccccc1` (stereo unspecified) gave PAX8 reporter 87*, Gli-Sufu block 26, Mdm2 MdmX PPI 100*, Mdm2 MdmX conf 99* and FLuc counter 52*.
`CCC(=O)N[C@@H]1CC[C@H](CC(=O)NCc2ccc(OC)cc2)O[C@H]1CO` gave PAX8 reporter -4.
Screening O=C(N[C@@H]1CC[C@H](CC(=O)N2CCOCC2)O[C@@H]1CO)c1cccc(F)c1 returned PAX8 reporter -6.
For Cc1noc(C)c1S(=O)(=O)Nc1ccc2c(c1)C(=O)N([C@H](C)CO)C[C@H](C)[C@@H](CN(C)S(=O)(=O)c1cccs1)OCCCC[C@H](C)O2 the results were PAX8 reporter -12.
For COc1ccc(C#Cc2ccc3c(c2)O[C@H](CN(C)C(=O)c2ccccn2)[C@H](C)CN([C@@H](C)CO)S3(=O)=O)cc1 the results were PAX8 reporter 14.
`C[C@@H]1CN([C@@H](C)CO)C(=O)Cc2cc(NC(=O)C3CCCCC3)ccc2O[C@H]1CN(C)S(=O)(=O)c1cn(C)cn1` gave PAX8 reporter -14.
For Cc1occc1C(=O)O/N=C(\N)c1ccccc1 the results were PAX8 reporter -55, CSC inhib 21, Gli-Sufu block -109, Mdm2 MdmX PPI 72*, Beta apoptosis 42, Shn3 inh set2 -89 and Mdm2 MdmX conf -2.
For Cc1cc(NC2=CC(=O)C(=O)c3ccccc32)no1 the results were PAX8 reporter -21, Gli-Sufu block 0 and Shn3 inh set2 -5.
`CC(C)(C)N1C(=O)Cc2c1nc(N)c1c(N)nc(N3CCCCC3CO)c(C#N)c21` (stereo unspecified) gave CSC inhib 16, Gli-Sufu block 14, Mdm2 MdmX PPI 68*, Beta apoptosis 10, Shn3 inh set2 3 and Mdm2 MdmX conf 24.
`C[C@@H]1CN([C@@H](C)CO)C(=O)Cc2cc(NC(=O)Nc3ccc(F)cc3)ccc2O[C@@H]1CN(C)C(=O)Nc1ccc2c(c1)OCO2` gave PAX8 reporter 3.
Cc1cccn2c(=O)nc(SCC(=O)N3N=C(c4cccs4)CC3c3ccc(F)cc3)nc12 (stereo unspecified) was read as PAX8 reporter 36, Gli-Sufu block 1, Mdm2 MdmX PPI 51*, Shn3 inh set2 13, Mdm2 MdmX conf 51* and FLuc counter 71*.
For COc1ccc(C(CCNCc2ccc(F)cc2)c2ccc(F)cc2)cc1 (stereo unspecified) the results were PAX8 reporter -2, CSC inhib 50, Gli-Sufu block 15, Mdm2 MdmX PPI 76*, Beta apoptosis 7, Shn3 inh set2 42, Mdm2 MdmX conf 34 and FLuc counter 90*.
`CC(C)Cn1c(SCC(=O)Nc2ccc3[nH]c(=O)[nH]c3c2)nc2ccccc2c1=O` gave PAX8 reporter -6, CSC inhib -2, Gli-Sufu block 3, Mdm2 MdmX PPI 11, Beta apoptosis 10 and Shn3 inh set2 -3.
`O=C1C=C(O)c2cccc(O)c2C1=O` gave CSC inhib -9, Gli-Sufu block -2, Mdm2 MdmX PPI -1, Beta apoptosis 3 and Shn3 inh set2 -18.
COc1ncc(-c2ccc3c(c2)S(=O)(=O)c2cccc(C(=O)NCc4ccco4)c2C3=O)cn1 was read as PAX8 reporter -4, CSC inhib -6, Gli-Sufu block 33, Mdm2 MdmX PPI 53*, Beta apoptosis -2, Shn3 inh set2 -8 and Mdm2 MdmX conf 20.
COc1ccc(C2=Nn3c(nnc3-c3cccnc3)SC2)cc1OC was read as CSC inhib -23, Gli-Sufu block 5, Mdm2 MdmX PPI 51*, Beta apoptosis 8, Shn3 inh set2 0 and Mdm2 MdmX conf 22.
Screening O=C1CSC(=S)N1Cc1cccnc1 returned CSC inhib 60, Gli-Sufu block 42, Mdm2 MdmX PPI 94*, Beta apoptosis 9, Shn3 inh set2 19, Mdm2 MdmX conf 80* and FLuc counter 50*.

Assay outcomes: PubChem, several laboratories
